Structures are written as SMILES. Out of some 300,000 compounds screened, about 37,000 (12%) were called active. The list comes from a sample in which actives are over-represented; it also holds similar structures and randomly drawn compounds. A number with no mark means an inactive call. No stated cut-off is given here; in the data, active means max response mostly above about 13% (no sharp cut-off); inactive means mostly below about 14%.

Our source for the max response values is PubChem BioAssay AID2314 (National Center for Advancing Translational Sciences (NCATS), 2010).

The nature of the assay: Cycloheximide Counterscreen for Small Molecule Inhibitors of Shiga Toxin. Further: read at 38.3 µM for the half of the compounds with a filed dose; 0% is about no effect. The conditions noted are these: cell reporter, cycloheximide protein synthesis inhibition counterscreen; active compounds read high. (A counterscreen serves to expose hits that act by an unwanted route or on another target.)
`CSc1nnc2ccc(-c3ccc(C)cc3)nn12`: the max response is 8.85%.
In the case of `COc1cccc(NC(=O)C/C(C)=N/NC(=O)C2CCCCC2)c1` it was 1.09%; in that of `CCCC(C)C(=O)NCc1ccncc1` (stereo not drawn), -3.47%.
Then `Cc1cc(C(=O)COC(=O)CNC(=O)c2ccc(F)cc2)c(C)n1Cc1ccco1`, with 106% (active); and `COc1ccccc1NC(=O)C1=C(C)Nc2nnnn2C1c1cccc(Br)c1` (stereo not drawn), with -5.64%.
In the case of `Cc1ccc2cccc(OCCCOc3ccccc3CO)c2n1` it was 13.2% (active).
With `COc1cccc(/C(C)=N/Nc2ncc(Cl)cc2Cl)c1`, the max response is 41.6% (active).
Take `COc1ccc(CC(=O)NC2CCSc3ccccc32)cc1OC` (stereo not drawn): the max response was 2.51%.
For the compound `CC(=O)Nc1ccc(/C=N/Nc2ccc(C(=O)c3c(C)cc4ccccn34)cc2[N+](=O)[O-])cc1`, the max response is 3.53%.
Regarding `COc1ccc(CCNC(=O)C2CCCN(Cc3nc(-c4cccc(Cl)c4)oc3C)C2)cc1OC` (stereo not drawn), the max response is 6.92%.
`Cc1cc(C(=O)NC2CC(C)(C)Cc3c2cnn3-c2ccccc2)n[nH]1` (stereo not drawn): the max response was 3.28%.
Then `CC(C)CC(=O)N/C(N)=N/c1nc2ccccc2s1`, with 44.8% (active); and `COc1ccc(OC)c(S(=O)(=O)N2CCCC(C(=O)NCCc3ccccc3)C2)c1` (stereo not drawn), with 8.7%.
In the case of `CCC(CC)C(=O)N1CCN(c2cccc(C)c2C)CC1` it was 4.17%.
As to `Cc1cc(CO)nn1-c1ccc([N+](=O)[O-])cc1`, the max response was -1.2%.
`COc1ccc(/C=N/S(=O)(=O)c2ccccc2)cc1OC`: the max response is -3.6%.
Then `CC(=O)c1cc(C#N)c(N2CC(C)OC(C)C2)nc1C` (stereo not drawn), with -2.5%.
Then `O=C(c1ccccc1)N1CCN(C(=O)N2CCCCC2)CC1`, with -3.32%; and `Cc1cc(=O)oc2cc(OCC(=O)N3CCN(c4ccc(F)cc4)CC3)c(Cl)cc12`, with -1.36%.
In the case of `O=C(CCCOc1ccccc1)NCc1ccco1` it was 8.48%; in that of `COc1cc(/C=C2\C(=N)N3N=C(CC(=O)N4CCOCC4)SC3=NC2=O)cc(OC)c1OC`, -8.71%; in that of `O=C(CN(C(=O)c1csnn1)c1ccc(Br)cc1)NC1CCCC1`, -2.24%.
As for `O=c1[nH]c(CN2CCOCC2)nc2cc(Cl)ccc12`, the max response was 13% (active).
Then `Cn1c(=NC(=O)c2ccc3c(c2)OCCO3)sc2cc(S(C)(=O)=O)ccc21`, with 3.13%; and `CN1CC(c2ccccc2)C2(COc3ccccc3C2=O)C12C(=O)Nc1ccccc12` (stereo not drawn), with -3.96%.
In the case of `COCCn1c(=O)[nH]c(=O)c2cc(C(=O)c3cc(OC)ccc3O)cnc21` it was -3.24%; in that of `CCC(C)c1ccc(NC(=S)N2CCCC2)cc1` (stereo not drawn), 35.2% (active); in that of `CC(C)CCN(C(=O)c1csnn1)C(C(=O)NC1CCCC1)c1ccccc1` (stereo not drawn), -2.45%.
